# BLM helicase inh: Bloom syndrome helicase (human) inhibition; P54132; recombinant BLM DNA unwinding, fluorescence dequenching; Potency, µM (series often up to 56.1 µM), inactives show at the top dose activity change, negative = inhibition, actives largely listed as inhibitors; 350,000 compounds, 0.2% hits; AID 2528;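 further: plate controls were vehicle for no effect and no enzyme for full effect; nearly all actives have a fitted effect of over 35% in size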
# Target sequence (P54132 whole entry, looked up): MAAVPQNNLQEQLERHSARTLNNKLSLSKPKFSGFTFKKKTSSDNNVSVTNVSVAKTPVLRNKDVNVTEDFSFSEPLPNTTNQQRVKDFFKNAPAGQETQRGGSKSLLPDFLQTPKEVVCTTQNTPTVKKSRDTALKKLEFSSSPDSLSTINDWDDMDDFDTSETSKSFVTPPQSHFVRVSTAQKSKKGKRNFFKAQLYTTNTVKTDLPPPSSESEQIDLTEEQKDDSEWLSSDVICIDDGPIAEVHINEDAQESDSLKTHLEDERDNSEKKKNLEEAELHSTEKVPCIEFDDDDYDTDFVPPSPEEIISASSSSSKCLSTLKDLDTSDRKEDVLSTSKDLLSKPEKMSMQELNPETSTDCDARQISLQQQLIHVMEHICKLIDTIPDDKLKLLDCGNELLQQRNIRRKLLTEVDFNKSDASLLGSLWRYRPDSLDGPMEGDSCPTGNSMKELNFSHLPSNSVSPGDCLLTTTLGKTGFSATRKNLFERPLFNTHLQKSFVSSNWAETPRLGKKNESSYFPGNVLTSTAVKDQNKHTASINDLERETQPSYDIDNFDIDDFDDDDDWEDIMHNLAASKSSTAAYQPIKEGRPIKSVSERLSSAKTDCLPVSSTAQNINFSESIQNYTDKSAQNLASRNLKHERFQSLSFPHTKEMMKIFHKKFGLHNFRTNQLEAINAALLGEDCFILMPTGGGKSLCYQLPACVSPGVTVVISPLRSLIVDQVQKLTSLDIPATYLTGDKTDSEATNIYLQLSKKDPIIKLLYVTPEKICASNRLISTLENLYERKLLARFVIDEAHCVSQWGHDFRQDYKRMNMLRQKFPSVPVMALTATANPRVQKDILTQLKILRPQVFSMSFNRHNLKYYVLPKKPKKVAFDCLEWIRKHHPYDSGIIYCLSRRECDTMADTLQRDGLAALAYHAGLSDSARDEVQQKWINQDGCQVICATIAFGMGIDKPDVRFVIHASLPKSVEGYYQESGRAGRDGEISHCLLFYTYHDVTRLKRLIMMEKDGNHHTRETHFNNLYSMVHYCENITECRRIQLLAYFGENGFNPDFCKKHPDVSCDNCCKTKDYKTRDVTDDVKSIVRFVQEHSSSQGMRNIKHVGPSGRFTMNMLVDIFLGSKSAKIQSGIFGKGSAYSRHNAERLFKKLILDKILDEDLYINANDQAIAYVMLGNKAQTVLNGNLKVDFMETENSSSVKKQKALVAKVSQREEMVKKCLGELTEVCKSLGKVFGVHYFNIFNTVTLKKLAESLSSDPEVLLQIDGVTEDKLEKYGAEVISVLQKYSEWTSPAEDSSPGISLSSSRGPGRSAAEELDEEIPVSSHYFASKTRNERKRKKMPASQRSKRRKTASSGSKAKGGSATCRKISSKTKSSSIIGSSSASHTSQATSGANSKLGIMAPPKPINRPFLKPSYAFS
# APEX1 inh: inhibitors of human APE1 endonuclease. Potency, µM (highest dose often 65.8 µM), inactives show top-dose activity change, negative = inhibition, hits mostly inhibitors. 350,000 compounds, 0.35% hits. AID 2517. P27695. recombinant APE1, TAMRA/BHQ-2 abasic DNA cleavage fluorescence;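 further: plate controls were vehicle for no effect and reference inhibitor for full effect; nearly all actives have a fitted effect of over 55% in size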
#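 Measures dequenching upon AP-site incision of a 5'-TAMRA/3'-BHQ-2 THF-containing duplex, 50 nM; human APE1 0.75 nM after 15 min room-temperature exposure to compound; kinetic three-point read at one-minute spacing.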
# FEN1 inh-1: inhibitors of human flap endonuclease 1; Recombinant FEN1 flap cleavage, fluorescence, 15 min; Potency, µM (top dose mostly 114 µM), for the others: top-dose activity change, negative = inhibition, most hits filed as inhibitors; 390,000 compounds, 0.35% hits; AID 588795; further: on the % scale 0 is the no-effect control and ±100 the full control effect; nearly all actives have a fitted effect of over 65% in size
#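 With each library titrated from low to high concentration, compounds met 10 nM FEN1 for 15 min at room temperature before 50 nM substrate was added; readings at 0 and 15 min fed four-parameter Hill curve fits.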
# WRN inhibitor: WRN helicase (human) inhibition; Q14191; WRN helicase unwinding, fluorescent forked duplex, kinetic; Potency, µM (top dose mostly 114 µM), without a hit: at the top dose activity change, negative = inhibition, most hits filed as inhibitors; 360,000 compounds, 0.46% hits; AID 651768; further: on the % scale 0 is the no-effect control and ±100 the full control effect; nearly all actives have a fitted effect of over 55% in size
#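 Kinetic fluorescence helicase assay: unwinding of a quenched forked DNA duplex (100 nM final) with 2 mM ATP final raises red fluorescence (525/598 nm). Compounds sat 15 min at room temperature with 20 nM WRN beforehand.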
# RECQ1 inh: RECQ1 (human) helicase inhibition. 240,000 compounds, 0.54% hits. P46063. RECQ1 DNA unwinding, red fluorescence kinetic read. Potency, µM (titrated, usually from 57.3 µM), for the others: top-dose activity, negative = inhibition, actives largely listed as inhibitors;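 further: plate controls were vehicle for no effect and no enzyme for full effect; nearly all actives have a fitted effect of over 30% in size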
#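 50 nM RECQ1T1 preincubated 15 min with compound in Tris pH 8.0 buffer with MgCl2, DTT, Tween-20 and 2.5 ug/ml poly(dI-dC); started with 200 nM TAMRA/BHQ-2 forked duplex and 2 mM ATP. Unwinding read as fluorescence (525/598 nm), two reads 2 h apart.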
# L3MBTL1 block: inhibitors of human L3MBTL1. AlphaScreen L3MBTL1–H3K9me1 peptide binding. 230,000 compounds, 0.66% hits. Potency, µM (titrated, usually from 57.1 µM), without a hit: top-dose activity, negative = inhibition, most hits filed as inhibitors. Q9Y468; further: on the % scale 0 is the no-effect control and ±100 the full control effect; nearly all actives have a fitted effect of over 60% in size
#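 Read-out is AlphaScreen signal from streptavidin donor and nickel chelate acceptor beads (10 ug/mL final each) bridging L3MBTL1 (50 nM) and biotinylated K9-monomethylated H3(1-15) peptide (75 nM), after 30 min compound exposure at room temperature.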
# FEN1 inh-2: FEN1 inhibition, cherry-pick retest; 880 compounds, 79% hits; shares compounds with FEN1 inh-1; AID 720498; Potency, µM, usual class: inhibitors; FEN1 flap cleavage, TAMRA/BHQ2 fluorogenic DNA substrate; further: nearly all actives have a fitted effect of over 60% in size
# * = called active by the depositor; i = inactive; ? = inconclusive; . = no result given; [ ] = remark or other dose. Rows were chosen to be rich in hits. Some 1% of all compounds tested hit in one or more screens of this group. The call rests on the fitted dose curve; in most records, active means well fitted curve in the direction sought with a large enough effect; inconclusive means small, poorly fitted or top-dose-only effect, or another doubt; inactive means no such curve, though single readings can be large; an effect the other way counts as inactive or inconclusive. Potency means the concentration at half of the fitted maximal effect.
SMILES,BLM helicase inh,APEX1 inh,FEN1 inh-1,WRN inhibitor,RECQ1 inh,L3MBTL1 block,FEN1 inh-2
COCCN1C(=O)CN(S(C)(=O)=O)CC1(C)C(=O)NCc1ccccc1 (stereo not given),.,.,.,9%,.,.,.
CCn1c(=O)c2cc(C(=O)NCCc3cc(OC)ccc3OC)sc2c2ccccc21,-2%,.,-10%,.,.,.,.
COc1cc(/C=C2\SC(=O)N(CC(=O)Nc3cccc(C)c3)C2=O)cc([N+](=O)[O-])c1O,-29%,4%,?,?,-5%,.,76*
Cn1nnnc1SCC(=O)N1N=C(c2ccc(Cl)cc2)CC1c1ccco1 (stereo not given),.,12%,12%,4%,.,-2%,.
COCCNC(C(=O)Nc1ccc([N+](=O)[O-])cc1Br)c1ccccc1 (stereo not given),-6%,-2%,-3%,-6%,-11%,-9%,.
O=C(O)c1ccc(-c2ccc(/C=N/Nc3ccc([N+](=O)[O-])cc3)o2)cc1,-22%,-9%,-19%,?,?,.,85*
Cc1ccc(NC(=O)CSc2nc(-c3ccc(C(C)(C)C)cc3)nc3cc(=O)[nH]n23)cc1C,3%,.,18%,.,.,.,.
CN(C)CCNC(=O)c1cccc2nc3cccc(F)c3nc12,.,.,14µM*,-18%[11.6 µM],.,.,19*
C[C@@H]1O[C@@H](OC[C@@H]2O[C@H](Oc3c(-c4ccc(O)cc4)oc4cc(O)cc(O)c4c3=O)[C@@H](O)[C@H](O)[C@H]2O)[C@H](O)[C@H](O)[C@H]1O,.,6%,-11%,0%,.,6%,.
Cc1ccc(-c2nc(C(=O)NCCCN(C)C)cc3c2[nH]c2ccccc23)cc1,169%,-8%,?,71%,.,.,38*
Cc1ccc(Cl)cc1Nc1nc(N2CCOCC2)nc(N2CCOCC2)n1,-4%,16%,-8%,5%,.,.,.
CN1C=C/C(=C\c2cc[n+](C)c3ccccc23)c2ccccc21,?,3%,28µM*,40µM*,-7%,.,8.5*
CCN(CC)CCCNc1nc2ccccc2c2nc(-c3ccncc3)nn12,209%,-16%,45µM*,-2%[11.6 µM],.,.,21*
Cc1[nH]nc2c1C(c1ccc(F)cc1)C(C#N)=C(N)O2 (stereo not given),-1%,-6%,3%,-3%,-14%,-5%,.
Cc1ccc(S(=O)(=O)Nc2c(C)nn(C)c2C)cc1C,.,4%,-6%,-2%,.,2%,.
O=C(O)c1ccc(N/N=C/c2ccc(-c3ccc(Cl)cc3Cl)o2)cc1,-6%,-7%,?,-3%,-8%,-9%,.
Cc1sc(NC(=O)CSc2nc(O)cc(=O)[nH]2)nc1-c1ccccc1,?,2%,50µM*,?,i,-5%,67*
COc1ccc(CN(Cc2ccccc2)C(=O)C2CC2)cc1COc1ccc(NC(C)=O)cc1,.,.,-6%,.,.,.,.
CN1CCn2cnc(C(=O)N[C@@H](Cc3ccccc3)C(=O)OC(C)(C)C)c2C1=O,.,.,.,0%,.,.,.
C/C(=N\NC(=O)c1ccc(OC2OCCOC2Oc2ccc(C(=O)N/N=C(\C)c3ccncc3)cc2)cc1)c1ccncc1 (stereo not given),-14%,2%,-33%,-1%,-4%,5%,67*
CC1(C)CC(N=c2cc(-c3ccccc3)oc3ccc(Cl)cc23)CC(C)(C)N1,162%,-3%,28µM*,-31%,-8%,.,19*
COCCN(CCOC)c1nc(C)nc2c1nc(-c1ccccc1)n2CCN1CCCC1,-13%,11%,.,.,-9%,.,.
CCC1CN(C(=O)Nc2cc(C)ccc2OC)c2cc(Cl)ccc2O1 (stereo not given),-3%,.,3%,.,.,.,.
COCCn1cnnc1SCC(=O)Nc1sc2c(c1C#N)CCC2,.,10%,1%,?,.,-11%,.
CC(=O)N1c2ccc(S(=O)(=O)N3CCN(c4ccc(C)cc4C)CC3)cc2CC1C (stereo not given),-9%,.,-7%,.,.,.,.
COc1ccc(-c2ccc3ncnc(NCCc4cnc[nH]4)c3c2)cc1OC,.,.,.,.,.,.,30*

# Bioassay records deposited in PubChem BioAssay by National Center for Advancing Translational Sciences (NCATS).
